Bioassay records: PubChem, Buhrlage Lab, Dana-Farber Cancer Institute and Novartis Institutes for BioMedical Research (Cambridge, Mass)
This is a sample that favours compounds with a hit; in the whole collection about 4.6% have one here.
USP8 inh – inhibitors of human USP8 deubiquitinase. 47,000 tested, 4.2% active. inhibition, % at 20 µM. P40818. purified USP8, Ub-rhodamine cleavage fluorescence, 30 min. AID 1645853
USP7 block – inhibitors of human USP7 deubiquitinase. Q93009. purified USP7, Ub-rhodamine cleavage fluorescence. inhibition, % at 20 µM. 47,000 tested, 0.3% active
USP10 inh – human USP10 deubiquitinase inhibition; Q14694; inhibition, % at 20 µM; 47,000 tested, 1.1% active; AID 1645856; purified USP10, Ub-rhodamine fluorescence, 60 min
Target sequence (Q14694 whole entry, looked up): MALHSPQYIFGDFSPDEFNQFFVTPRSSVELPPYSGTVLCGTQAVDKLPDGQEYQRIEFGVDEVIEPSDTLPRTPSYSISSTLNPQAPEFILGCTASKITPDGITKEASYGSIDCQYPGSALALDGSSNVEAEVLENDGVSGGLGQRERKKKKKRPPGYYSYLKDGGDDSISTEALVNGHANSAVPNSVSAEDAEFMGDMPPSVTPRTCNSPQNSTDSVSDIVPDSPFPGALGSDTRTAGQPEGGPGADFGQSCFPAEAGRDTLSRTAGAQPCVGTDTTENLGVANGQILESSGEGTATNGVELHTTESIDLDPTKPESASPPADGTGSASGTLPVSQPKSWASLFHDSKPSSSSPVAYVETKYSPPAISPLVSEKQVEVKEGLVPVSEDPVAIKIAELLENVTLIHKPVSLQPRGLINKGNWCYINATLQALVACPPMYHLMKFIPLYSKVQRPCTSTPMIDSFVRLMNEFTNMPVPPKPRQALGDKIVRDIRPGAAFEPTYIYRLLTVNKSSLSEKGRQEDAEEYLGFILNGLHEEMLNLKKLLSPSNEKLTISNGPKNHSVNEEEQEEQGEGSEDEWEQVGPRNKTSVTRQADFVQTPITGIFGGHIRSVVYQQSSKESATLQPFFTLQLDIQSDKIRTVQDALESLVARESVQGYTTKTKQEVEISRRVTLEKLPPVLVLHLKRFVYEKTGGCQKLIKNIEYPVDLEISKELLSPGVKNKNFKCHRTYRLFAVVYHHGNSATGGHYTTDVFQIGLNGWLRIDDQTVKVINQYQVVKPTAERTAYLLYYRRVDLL
UCHL1 inh – blocks human UCHL1 ubiquitin-rhodamine cleavage; P09936; purified UCHL1, Ub-rhodamine cleavage fluorescence; inhibition, % at 20 µM; 47,000 tested, 0.2% active
The depositor's hits bear a star. No stated cut-off is given here; in the data, active means inhibition above about 30%; inactive means the rest.

SMILES	USP8 inh	USP7 block	USP10 inh	UCHL1 inh
COc1ccc(Oc2nc(F)c(Cl)c3c2N(CC2CCCO2)CCS3(=O)=O)cc1 (configuration not stated)	69*	-25	5	6
CC(Oc1ccccc1)c1nc2ccccc2n1CC(=O)N1CCc2ccccc21 (configuration not stated)	10	-1	2	2
O=C1N(c2cccnc2)C(=O)C2(Cc3ccccc3)CCN(Cc3ccccc3)CCN12 (configuration not stated)	-1	3	3	1
O=C(NCc1ccccc1CN1CCOCC1)c1cc(-c2ccncc2)nc2ccccc12	2	0	-3	1
O=C(Oc1ccc(-c2nccc(-c3cccs3)n2)cc1)c1ccccc1	6	4	6	2
Cc1cc(=O)n2c3c(c4c(cc13)c(CO)cc(=O)n4C)OC2	40*	0	6	6
Cc1ccccc1NC(=O)Cn1cc(S(=O)(=O)Cc2ccccc2)c2ccccc21	35*	20	7	6
CO/C=C(/C(=O)OC)[C@@H](C)[C@@H](/C=C/c1ccc(OC)cc1)OC	4	-2	1	2
Cc1cccc(OCC(=O)Nc2nc3c(s2)CN(S(=O)(=O)c2ccccc2)CC3)c1	-61	-9	-5	-2
O=C(c1ccc2occc2c1)N1CCC(S(=O)(=O)c2ccc(-c3ccco3)cc2)CC1	78*	52*	33*	52*
O=C1Cc2ccccc2C(=O)N1c1ccc2c(c1)OCO2	82*	-32	18	6
COc1ccc(C(C)NC(=O)c2cc(NC(C)=O)cc3nc(C)ccc23)cc1 (configuration not stated)	58*	-10	-6	11
O=C(CCc1c[nH]c2ccccc12)N1C[C@@H](O)[C@H](N2CCCC2)C1	5	-2	0	-4
CCN1CCN(c2ncc3c(=O)n(Cc4ccc5c(c4)OCO5)ccc3n2)CC1	0	3	-1	1
CNc1nccnc1C1CN(C(=O)c2n[nH]c3c2CCC3)CCO1 (configuration not stated)	-32	2	-1	-1
CC(C)(C)c1ccc(C(=O)Nc2ccc(O)cc2C(=O)O)cc1	14	5	5	2
O=C(c1cc2cn(C3CC3)cc2s1)N1CCCN(c2ncccn2)CC1	83*	-14	-4	-6
Cc1cc(OCC(=O)Nc2ccc3c(c2)NC(=O)CO3)ccc1Cl	53*	23	45*	3
Cc1nnc2n1CCN(C(=O)Cc1c(F)cccc1Cl)C2	7	1	0	0
O=C(O)c1ccccc1C(=O)Nc1ccc(SC(C(=O)Nc2cccc(Cl)c2Cl)c2ccccc2)cc1 (configuration not stated)	-33	-2	5	-1
Cc1ccccc1-c1cc2n(n1)CCC(=O)N2	4	1	4	-1
COc1cn(-c2ccc(F)cc2)nc1C(=O)Nc1ccc(Cl)cc1Cl	49*	11	11	24
CN1[C@@H](CCC(=O)N2CCN(c3ccccn3)CC2)CNC(=O)[C@@H]2[C@H]1CCN2C1CCOCC1	69*	-13	-2	12
O=C(NC1CCCC1)c1cccc(NC(=O)c2nsc3ccccc23)c1	-1	2	1	-2
O=C(COC(=O)c1sc2ccccc2c1Cl)Nc1ccc(F)cc1	8	0	6	0
SMILES	USP8 inh	USP7 block	USP10 inh	UCHL1 inh
O=C(/C=C/c1ccc(F)cc1)N1CCc2ccccc2C1	88*	-3	1	2
CC(Oc1ccc(F)cc1)c1nnc(C2(c3cccc(Cl)c3)CCOCC2)o1 (configuration not stated)	9	-74	3	5
O=C(COc1cc([N+](=O)[O-])cc2cccnc12)NCCC1=CCCCC1	98*	-15	2	4
CC1=C(C(=O)c2ccc(Cl)cc2)C(c2ccc(C)cc2)NC(=O)N1 (configuration not stated)	0	-26	6	0
COc1ccc(C(=O)/C=C2\NCCc3cc4c(cc32)OCCCO4)cc1OC	27	-11	-1	-6
Cc1cc(C)cc(NC(=O)Cc2nnc3c(-c4nc(C5CC5)no4)cccn23)c1	2	0	0	-1
Cc1cccc(NC(=O)CSc2nnc(CNc3ccc(Cl)cc3)n2C)c1C	44*	-72	-1	0
CCn1cc(C(=O)N2CCCCCC2)c(=O)c2cc(S(=O)(=O)N3CCCCCC3)ccc21	-10	-6	-4	-8
O=S(=O)(Nc1ccc(Oc2ncnc3cc(Cl)ccc23)nc1)c1ccc(S(=O)(=O)c2ccccc2)s1	-15	16	45*	3
COc1cccc(Cn2cc(S(=O)(=O)N3CCCC3)ccc2=O)c1	-6	0	0	-1
C[C@H](Cc1cc2c(cc1O)OCO2)[C@@H](C)Cc1cc2c(cc1O)OCO2	64*	19	84*	25
COc1ccc(NC(=O)CSc2nc3ccccc3c3nc(C)nn23)cc1OC	41*	6	0	5
Cc1cc(O)ccc1NC(=O)CC(NCCc1ccccc1)C(=O)O (configuration not stated)	31*	6	3	1
CC(=O)c1c(O)c2ccccc2n(C2CCCCC2)c1=O	49*	-15	-8	-13
CCOc1ccccc1C(=O)Oc1ccc2c(C)cc(=O)oc2c1	35*	-6	10	-7
O=C(NC1CCCC1)c1ccc2c(c1)N(Cc1cccc(F)c1)C(=O)c1ccccc1S2	-4	2	-5	-15
O=C(CSc1ccc2nnc(CCNS(=O)(=O)c3ccccc3)n2n1)NCc1ccccc1Cl	0	0	0	-1
O=C(CCCn1c(=O)c2ccccc2n(CC(=O)NCc2ccccc2Cl)c1=O)NCc1ccc2c(c1)OCO2	73*	27	57*	6
Cc1ccc(C2/C(=C(\O)c3ccc(F)cc3)C(=O)C(=O)N2c2nc3ccc(F)cc3s2)cc1 (configuration not stated)	-13	2	28	-1
Cc1ccccc1NC(=O)CNc1ccc(C#N)cc1	9	-3	-5	0
COc1cc(=O)c(C(=O)Nc2ccc(C#N)cc2)nn1-c1cccc(F)c1	62*	-3	9	1
Fc1ccc(CN2CCC[C@H](Cn3nnc(-c4ccccn4)n3)C2)cc1F	-2	-3	6	2
Cc1ccc(NC(=O)c2cc3c(s2)-c2ccccc2OC3)c(Cl)c1	28	5	6	2
CCOC(=O)N1CCN(C(=O)Cc2csc(NC(=O)c3ccc(=O)[nH]c3)n2)CC1	5	7	-9	2
Cc1ccnc(Sc2ncccc2O)c1	-116	0	1	0
COC(=O)c1ccc(C(=O)Nc2cc3ccccc3cc2NC(=O)c2ccc(C(=O)OC)cc2)cc1	16	6	13	2
Cc1cc(C)cc(NC(=O)Nc2ccccc2OCc2cc(=O)n3c(ncn3C(C)C)n2)c1	50*	10	40*	-1
CCOc1ccccc1NC(=O)Cn1c(=O)n(CCC(=O)NC2CCCC2)c(=O)c2ccccc21	26	3	2	1
COc1ccc(NC(=O)Cn2cc(S(=O)(=O)Cc3ccccc3)c3ccccc32)c(OC)c1	33*	11	15	1
O=C(NC(Cc1ccccc1)c1nc2ccccc2[nH]1)C1CC1 (configuration not stated)	48*	0	3	12
